In PubChem BioAssay (NCI):
This is part of a sample that, as a whole, favours compounds with a hit. Of some 79,000 tested, about 15% had one in any assay. No stated cut-off is given here; in the data, active means growth inhibition above about 70%; inactive means the rest.

Assays:
[1] = NCI Yeast Anticancer Drug Screen. Data for the rad50 strain (AID 155);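 further: 0% = growth of vehicle-only cultures of the same strain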; conditions: S. cerevisiae rad50 strain growth inhibition; at 50.0 µM; active compounds read high
Method in brief: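 Compounds were tested on a yeast strain with an engineered DNA damage repair alteration; the reported value is growth inhibition normalised to vehicle treatment.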

[2] = NCI Yeast Anticancer Drug Screen. Data for the mec2-1 strain (AID 157); conditions: S. cerevisiae mec2-1 strain, at 50.0 µM, active compounds read high
Method in brief: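 Test agents were screened against the mec2-1 yeast strain, with defined DNA repair or cell cycle alteration. Growth was scored as inhibition against vehicle-only controls.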

[3] = NCI Yeast Anticancer Drug Screen. Data for the sgs1 mgt1 strain (AID 161);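 further: 0% = growth of cultures given vehicle only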; conditions: S. cerevisiae sgs1 mgt1 strain, at 50.0 µM, active compounds read high
Method in brief: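 Read-out: growth inhibition vs vehicle controls. Cells: mutant yeast strain deficient in DNA damage repair.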

[4] = NCI Yeast Anticancer Drug Screen. Data for the cln2 rad14 strain (AID 165);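 further: 0% = growth equal to vehicle treated cultures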; conditions: S. cerevisiae cln2 rad14 strain, at 50.0 µM, active compounds read high
Method in brief: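 Growth of compound-exposed yeast (cln2 rad14 genotype) measured and expressed as inhibition relative to vehicle.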

[5] = NCI Yeast Anticancer Drug Screen. Data for the bub3 strain (AID 167); conditions: S. cerevisiae bub3 mutant strain, at 50.0 µM, active compounds read high
Method in brief: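 Growth of a checkpoint-deficient yeast mutant is measured after compound exposure. Values represent inhibition relative to vehicle.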

[6] = NCI Yeast Anticancer Drug Screen. Data for the mlh1 rad18 strain (AID 175); conditions: S. cerevisiae mlh1 rad18 strain growth inhibition; at 50.0 µM; active compounds read high
Method in brief: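 In this whole-cell yeast screen, a strain with altered DNA damage repair is challenged with compound, and its growth is measured against matched vehicle-treated controls.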

Measured: growth inhibition

Cc1ccc2c(c1)C1(c3ccc(Cl)c(Cl)c3)Oc3ccc(C)cc3C(c3ccc(Cl)c(Cl)c3)(O2)O1
inactive: [1] 4.1% | [2] 5.15% | [3] -6.7% | [4] 2.15% | [5] 3.65% | [6] -3%

O=C(/C=C/c1ccccc1)Sc1ccccc1
inactive: [1] -2% | [2] -7.6% | [3] 13.2% | [4] -1.75% | [5] -8.1% | [6] 1.65%

O=[N+]([O-])c1cccc(S(=O)(=O)NC2c3ccccc3Oc3ccccc32)c1
inactive: [1] 22% | [2] -3.65% | [3] 26.9% | [4] 21.4% | [5] -10.7% | [6] 24.8%

C=C(C)CC1CN2CCc3cc(OC)c(OC)cc3C2CC1=O (stereo not given)
inactive: [1] 25.3% | [2] 6.85% | [3] 24.8% | [4] 18.8% | [5] 43.6% | [6] 26.6%

O/N=C(/C(=N\O)c1ccco1)c1ccco1
inactive: [1] -26.1% | [2] -46.5% | [3] -13.8% | [4] 2.45% | [5] -24.1% | [6] -8.3%

COc1nc(NC2OCC(O)C(O)C2O)c(NC2OCC(O)C(O)C2O)c(=O)n1C (stereo not given)
inactive: [1] -7.5% | [2] -1.7% | [3] -11.6% | [4] 22.5% | [5] -31.1% | [6] -12.2%

CCN(CC)CC(O)c1cccc2cc(Cl)ccc12 (stereo not given)
inactive: [1] -3.25% | [2] -8.85% | [3] 28% | [4] -15.2% | [5] -2.55% | [6] -14%

O=[N+]([O-])c1ccc2c(c1)/C(=N/O)CCC2
inactive: [1] 0.5% | [2] -0.55% | [3] 1.05% | [4] -86.4% | [5] -15.8% | [6] 4.05%

c1ccc2c(c1)NC1(CCCCC1)S2
inactive: [1] 5.35% | [2] -13.1% | [3] 39.5% | [4] 11.6% | [5] 5% | [6] 11.9%

CC(=O)CC(=O)Nc1cccc(C)c1C
inactive: [1] -8.1% | [2] -15.2% | [3] 15.3% | [4] -1.7% | [5] 9.3% | [6] -5.6%

NC(CSS(=O)(=O)O)=NCCSS(=O)(=O)O
inactive: [1] -20.4% | [2] -12.4% | [3] -3.45% | [4] 7.45% | [5] -2.4% | [6] 3.95%

CCOC(=O)C1=CNC(C(=O)OCC)C1c1cccn1-c1ccc(Cl)cc1[N+](=O)[O-] (stereo not given)
inactive: [1] 8.6% | [2] 16.8% | [3] 10.8% | [4] 29% | [5] 3.8% | [6] 40.8%

Cc1cc(Br)c(O)c(-c2cscn2)c1
inactive: [1] -17.6% | [2] -34.8% | [3] 11.8% | [4] 28.9% | [5] 16.8% | [6] 3%

COc1nc(N)c(C(=O)CCl)c(=O)n1C
inactive: [1] 3.35% | [2] -7.5% | [3] 6.5% | [4] 0.35% | [5] -20.6% | [6] 16.5%

O=S1(=O)OCCOS(=O)(=O)C1F
inactive: [1] -69% | [2] -4.65% | [3] -22.4% | [4] -23.2% | [5] -5.35% | [6] -16.1%

CN(C)CCSCC(=O)N1c2ccccc2Sc2ccc(Cl)cc21
inactive: [1] -5.25% | [2] -7.45% | [3] -2.9% | [4] 17.6% | [5] 7.95% | [6] -0.5%

O=C(COc1ccc(Cl)cc1C(=O)O)NCc1ccc([N+](=O)[O-])cc1
inactive: [1] -9.45% | [2] 8.1% | [3] 20.8% | [4] -10.9% | [5] -9.85% | [6] -24.6%

O=C(NCCNC(=O)c1cccc([N+](=O)[O-])c1O)c1cccc([N+](=O)[O-])c1O
inactive: [1] 19.6% | [2] 6.8% | [3] -2.85% | [4] -9% | [5] -3.2% | [6] 11.8%

NC1(C(=O)O)CCCC1C(=O)O (stereo not given)
inactive: [1] -8.7% | [2] -26.6% | [3] -23.1% | [4] 15.9% | [5] -6.3% | [6] -2.75%

CNC(=S)NNC(=O)c1ccncc1
inactive: [1] 11.4% | [2] 10.7% | [3] 13.6% | [4] 18.6% | [5] -0.65% | [6] 13.3%
